The source of these data is ChEMBL document CHEMBL3988442, “University of Dundee, Small-Polar-MMV Screening Library” (2021).

Out of some 48,000 compounds screened, about 13,000 (27%) showed an effect of 50% or more. This is one part of the list.

The experiment relates to Wolbachia pipientis. The experiment is described as follows: Anti-Wolbachia Cell-Based Screen. In kind it is functional. Further details: scale not given: in the data most compounds retested in dose-response had high values. The following applies: 5 µM.
Regarding `CN1CCC(CCc2ccnc(Nc3cnccn3)c2)CC1`, the “Percent Effect” value worked out at 95.48%.
The same measure for `CC(C)Cc1cc(C(=O)NCCn2nc3ccccn3c2=O)[nH]n1`: -3.6%; for `CC(C)c1ocnc1C(=O)NC1(c2cccc(F)c2)CCOCC1`: -15.1%; for `Cc1nc2ccccc2c(=O)n1Cc1nnnn1C1CC1`: -4.17%.
The figure for `CC(C)N(CC(=O)O)Cc1cccc(Br)c1.Cl` is -4.939%.
Turning to `Cc1nc(CN2CCCC(C)(CO)C2)no1` (stereo not drawn), the “Percent Effect” value turned out to be 110.1%.
Consider `CCOCC1CC2(CCN(C(=O)CC3=CCCCC3)CC2)CO1` (stereo not drawn), for which the “Percent Effect” value was -15.26%.
The figure for `O=C(NCCN1CCOCC1)NCc1ccccc1-n1cccn1` is 1.937%; for `Cc1ccc(S(N)(=O)=O)cc1C(=O)N1CCc2c(ncnc2N(C)C)C1` it is -11.64%; for `CC(C)NC(=O)C1CCc2nnc(CNC(=O)C3CC3)n21` (stereo not drawn) it is 113.3%.
The same measure for `O=C(O)C(=O)O.c1cncc(-c2noc(C3CN(Cc4cccs4)C3)n2)c1`: 13.98%; for `CC(C(=O)Nc1ccc(N2CCCC2)nc1)n1ccnc1` (stereo not drawn): -0.9927%.
Regarding `O=C(NCc1ccco1)[C@H]1CC[C@@H]2[C@@H](CCN2Cc2nccs2)O1.O=C(O)C(F)(F)F`, the “Percent Effect” value is listed as 5.491%.
The same measure for `Cc1nc(C)c(CNC(=O)NC(c2nnc3n2CCC3)C(C)C)s1` (stereo not drawn): -4.122%.
The figure for `CC(C)n1cnc2c1C(C(=O)N(C)C)N(Cc1ccccc1)CC2.O=C(O)C(F)(F)F` (stereo not drawn) is -8.577%.
The same measure for `O=C(C1CCOCC1)N1CCOCC(Cc2ncccn2)C1` (stereo not drawn): 97.13%.
In the case of `Cc1cccc(-n2cnc(Cl)c2C(=O)O)c1`, the “Percent Effect” value is recorded as 93.89%.
The figure for `COC(=O)c1cccn1C1CCN(CCN2C(=O)CCC2=O)CC1` is 85.14%.
The same measure for `CCc1nc(C)c(C2CC(=O)Nc3c2c(-c2ccccn2)nn3C)[nH]1` (stereo not drawn): 6.33%; for `CN(Cc1ccc([S+](C)[O-])cc1)c1cncc(Cl)n1` (stereo not drawn): -12.95%; for `CC(C)OCCNC(=O)C1CCC(=O)N(C2CCCC2)C1` (stereo not drawn): -13.5%.
In the case of `COc1ccc(NC(=O)C(C)n2cncn2)cn1` (stereo not drawn), the “Percent Effect” value came to 104.1%.
The same measure for `CNc1ccc(CC2CCCN(C(=O)c3scnc3C)C2)nn1` (stereo not drawn): 109.5%; for `CNC(=O)C1(N2CCC[C@H]2C(=O)NC2CC2)CCCCC1.Cl`: -3.847%.
In the case of `COCC1CC2(CCN(Cc3cnn(C)c3)CC2)CN1C(C)C.O=C(O)C(F)(F)F.O=C(O)C(F)(F)F` (stereo not drawn), the “Percent Effect” value is -6.847%.
The same measure for `Cc1nnc(CN(C)CCCOc2ccc(Cl)cc2)o1`: -9.497%.
Regarding `O=C(O)c1ccc2c(CN3CCOCC3)c[nH]c2c1`, the “Percent Effect” value is given as 6.765%.
The figure for `O=C(c1ccc2sccc2c1)N1CCC(C(=O)O)(n2ccnc2)CC1` is -1.881%; for `CCc1nc(CN2CCCN(C(=O)c3cccn3C)CC2)cs1` it is -9.878%; for `CCC(=O)N1CCC2(CC1)c1nc[nH]c1CCN2S(C)(=O)=O` it is -5.847%.
The figure for `Cc1ccccc1CNc1ccc(S(N)(=O)=O)c(C(F)(F)F)c1` is -19.7%.
The figure for `CC(C)CCn1cc(C(C(=O)O)N2CCC(c3ccncc3)CC2)cn1` (stereo not drawn) is 105.9%; for `NC(=O)C1=NC2=NS(=O)(=O)c3ccccc3N2N1Cc1ccc(Br)cc1` it is 9.157%.
As to `CCS(=O)(=O)c1ncc(CN2CCSCC2)n1CCc1ccccc1`, the “Percent Effect” value is on record as 0.5583%.
The same measure for `CC(C)NC(=O)c1noc2c1CN(Cc1cnn(C)c1)CC2`: 212.5%; for `Cc1ccc(CN2CCOC3(CCN(CC4CCOC4)CC3)C2)cc1.O=C(O)C(F)(F)F.O=C(O)C(F)(F)F` (stereo not drawn): 104.9%.
For `COc1ccc(C(C)NC(=O)Nc2nnc(C)s2)c(OC)c1` (stereo not drawn), the “Percent Effect” value is recorded as 5.487%.
In the case of `Cc1ccc(CN(C(=O)C(C)NC(N)=O)C2CC2)cc1C` (stereo not drawn), the “Percent Effect” value was 10.7%.
The figure for `Cn1ccc(C(=O)N2CCN(c3cc(C#N)ccn3)CC2)cc1=O` is 6.84%; for `Cc1nnc(CN2CCCC2c2ccc(C(C)(C)C)cc2)o1` (stereo not drawn) it is -26.52%; for `Cc1ccc(OC2(C(=O)O)CCN(C/C=C/c3ccco3)CC2)c(C)n1` it is -5.357%.
`CC(NC(=O)Nc1ccncc1)c1ccc2c(c1)CC(=O)N2` (stereo not drawn): the “Percent Effect” value was 6.994%.
The same measure for `OC1(CN2CCCCC2)CCN(c2ccc(C(F)(F)F)cn2)C1` (stereo not drawn): 107.5%.
The same measure for `CN1C(=O)CC2(CCN(Cc3cnn(C)c3)CC2)c2ccccc21`: 0.9694%; for `COCCN1CCC(CN(CC2CCCO2)C(=O)Cn2cccn2)CC1` (stereo not drawn): 105.2%; for `Cn1ccnc1-c1nccn1-c1cccc(CN2CCCC2)c1`: -8.491%.
Turning to `CCc1ncc2c(n1)CN(CC(=O)NCCOc1ccccc1)CC2`, the “Percent Effect” value was found to be -2.298%.
The figure for `Cn1cncc1CN1CC[C@](C)(O)[C@@H](Oc2cccc(F)c2)C1` is 104.7%.
The figure for `CC(C#N)CN(C)Cc1cc(Cl)cc2cccnc12` (stereo not drawn) is -4.416%; for `Cc1cccc(C(=O)N2CCCN(Cc3cnn(C)c3)CC2)n1` it is -11.33%.
The figure for `CC(C)Sc1ncccc1C(=O)NCc1ccc(O)cc1` is 102.9%; for `CCN(C(=O)CN1CCCC1c1cccs1)c1ccccc1C` (stereo not drawn) it is 5.729%; for `N#Cc1ccc(NCC(=O)Nc2ccn(Cc3cccnc3)n2)cc1` it is 0.1964%.
As to `COCC(=O)Nc1ccc(C)cc1-c1nc(C2CC2)no1`, the “Percent Effect” value came out at 104.3%.
The same measure for `CCOc1cc(Cl)ccc1CNC(=O)N1CCCC(CO)C1` (stereo not drawn): -9.935%; for `Cc1cc(C)n(CC2CCCN2Cc2c(C)noc2C)n1` (stereo not drawn): 3.056%.
The same measure for `COc1ccc(OC2CCN(C(=O)C(C)Cn3cccn3)CC2)cc1` (stereo not drawn): -7.925%; for `O=C(NCC1(N2CCOCC2)CCSC1)Nc1ccncc1` (stereo not drawn): -3.46%.
The figure for `Cn1ccnc1CN1CCN(CC(O)c2ccc(F)cc2)CC1` (stereo not drawn) is 154.5%; for `O=C(C1CCOCC1)N1CCc2ncnc(-c3ccccc3)c2CC1` it is -2.988%; for `COc1ccc(Cl)cc1NC(=O)N(C)CC(O)COCCOC(C)C` (stereo not drawn) it is -8.214%.
In the case of `CC(O)c1cccc(-n2c(CCC(=O)O)nc3ccccc32)c1` (stereo not drawn), the “Percent Effect” value is reported as 17.57%.
With `O=C(Cc1ccccn1)N1CCN(C(=O)CC2CCCCC2)CC1`, the “Percent Effect” value stood at 116.9%.
The figure for `O=C(NC1CCN(Cc2ccc(F)cc2)CC1)c1ccc2c(c1)CCC2` is -15.84%; for `Cc1ccc(NCc2cccc3cn[nH]c23)cc1OC1CCOC1` (stereo not drawn) it is 0.01014%.
The same measure for `CC(C)(C)c1cnc(CN2CCCS2(=O)=O)o1`: -7.665%; for `COc1ccc(N2CCC(N3C[C@H](NC(C)=O)[C@@H](C(C)C)C3)CC2)cc1`: 0.1798%.
The same measure for `COCCN1CCC(CNC(=O)c2cc(C)cc(C)c2)C1` (stereo not drawn): 11.6%.
In the case of `Cc1ccc(-c2nc(CN(Cc3cccs3)C3CCS(=O)(=O)C3)cs2)o1` (stereo not drawn), the “Percent Effect” value is listed as 4.898%.
In the case of `CN(CCNC(=O)NCc1ccncc1)C1CCCC1`, the “Percent Effect” value was 0.2327%.
The same measure for `CN(CCCNC(=O)Nc1ccc(C#N)cc1)CC(F)(F)F`: 3.488%.
As to `CN(Cc1ccccc1)c1ncccc1CNC1CCC1`, the “Percent Effect” value is -23.22%.
The same measure for `COC(C)c1noc(CN(C)c2ncccn2)n1` (stereo not drawn): -22.13%.
The figure for `Cc1cccc(OCCCNC(=O)NC(C)c2nncn2C)c1` (stereo not drawn) is 6.947%; for `CC(C)C(=O)N1CCCC(Cc2ncccn2)C1` (stereo not drawn) it is 110.8%; for `CNC(=O)c1cc(C)n(-c2ccccc2)n1` it is 92.62%.
The same measure for `Cn1cc(N2CCCC(Oc3ccc(F)cc3Cl)C2=O)cn1` (stereo not drawn): 5.607%; for `CC(C)c1noc(CCCC(=O)NC(C)c2nnc3n2CCC3)n1` (stereo not drawn): -3.557%; for `CN(Cc1ccco1)[C@@H]1CN(CC2CCOCC2)[C@@H]2CCCO[C@H]12.O=C(O)C(F)(F)F.O=C(O)C(F)(F)F`: 6.763%.
Take `CC(C1CC1)N(C)C(=O)CCn1cccn1` (stereo not drawn): the “Percent Effect” value is -12.77%.
For the molecule `Cc1cc(CN2CCC(CNC(=O)c3ccc4[nH]cnc4c3)C2)[nH]n1` (stereo not drawn), the “Percent Effect” value was 4.896%.
The same measure for `O=C(N[C@@H]1CCN(c2nccc3ccccc23)C[C@H]1O)c1cnccn1`: -5.026%; for `CCS(=O)(=O)N1CCC(Nc2c(F)cc(C#N)cc2F)CC1`: 12.27%.
The figure for `COC(=O)CCC(=O)N1CCC2(CN(Cc3cccc(F)c3)C2)C1` is -9.48%.
As to `CCCc1nc(C)c(C(=O)NCc2ccc(C)n2C)s1`, the “Percent Effect” value is recorded as 17.26%.
The figure for `COCc1cnc2n1CCN(C(=O)c1oc3ccccc3c1C)C2C` (stereo not drawn) is -7.418%.
The figure for `COc1cc(O)cc2c1C(=O)CC(c1ccc(O)cc1)O2` (stereo not drawn) is -2.59%.
The figure for `O=C(NCCc1ccccc1)c1cn(CCNCc2cccnc2)nn1` is -1.891%.
Consider `Cc1cnn(CCNCc2ccc(F)cc2Cl)c1`, for which the “Percent Effect” value is recorded as -9.942%.
The figure for `CN(C)Cc1cnc2n1CCN(C(=O)NCc1ccccc1)CC2.O=C(O)C(F)(F)F` is -3.612%; for `Cc1ccc(N(C)[C@@H]2CC[C@@H]3CN(C(=O)C4CCOCC4)C[C@@H]32)nn1` it is 186.8%; for `COCC(=O)Nc1cnc(N2CCN(c3ccccc3)CC2)nc1` it is -8.386%.
The figure for `Cc1cnc(C)c(N2CCC3(CCCN(C4CCOCC4)C3=O)C2)n1` (stereo not drawn) is 106.2%; for `CCCn1cc(C(=O)NC(C)c2c(C)nn(CC)c2C)c(C)n1` (stereo not drawn) it is 107.4%.
As to `Fc1ccc(CN2CCCC(c3cc4ncccc4[nH]3)C2)cc1` (stereo not drawn), the “Percent Effect” value is reported as 39.65%.
The figure for `CN1CCCC(c2nc3c([nH]2)CC(C)(C)CNC3=O)C1` (stereo not drawn) is -16.77%; for `Cc1nnc(CN2CCCC2c2ccsc2)o1` (stereo not drawn) it is 42.12%; for `CCc1cc(C(=O)N2CCCC(c3cc(=O)nc4n3CCC4)C2)no1` (stereo not drawn) it is 113.8%.
The same measure for `CNC(=O)CN1CCOCC2(CCCN(Cc3ccoc3)C2)C1` (stereo not drawn): 84.78%; for `O=C1CO[C@H]2CN(Cc3c[nH]c4ccccc34)C[C@H]2N1`: 5.983%; for `Cc1ccc(Nc2ncnc3c2CCN(CC2CCOC2)CC3)cc1.O=C(O)C(F)(F)F` (stereo not drawn): -7.327%.
The same measure for `CCc1nc(CN2CCCN(c3nccs3)CC2)no1`: 1.816%; for `CNc1cc(CNC(=O)c2ccccn2)nc(-c2ccncc2)n1`: -12.05%.
